# Assay results reported in publication PMC5540273 (PLoS ONE, 2017).
# Where two headings read alike, the source gives them in different places.
# How the values were obtained:
# Details in all cases: n = 1
# HUNK = system: HUNK
# ICK = system: ICK
# IGF1R = system: IGF1R
# IKK-alpha = system: T1, IKK-alpha
# T1 construct: gene CHUK
# IKK-beta = system: T2, IKK-beta
# T2 construct: gene IKBKB
# IKK-epsilon = system: T3, IKK-epsilon
# T3 construct: gene IKBKE
# INSRR = system: INSRR
# INSR = system: INSR
# IRAK1 = system: IRAK1
# IRAK3 = system: IRAK3
# IRAK4 = system: IRAK4
# ITK = system: ITK
# [1] = system: JAK1(JH1domain-catalytic)
# [2] = system: JAK1(JH2domain-pseudokinase)
# [3] = system: JAK2(JH1domain-catalytic)
# [4] = system: JAK3(JH1domain-catalytic)
# JNK1 = system: T4, JNK1
# T4 construct: gene MAPK8
# JNK2 = system: T5, JNK2
# T5 construct: gene MAPK9
# JNK3 = system: T6, JNK3
# T6 construct: gene MAPK10
# KIT-autoinhibited = system: KIT-autoinhibited
# [5] = concentration: 1 μM, replicates: in singlicate
# 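Further: KINOMEscan kinase panel screen.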
smiles,measurement,setting,value
Nc1ncnc2[nH]c(-c3ccccc3)nc12 [AH5015],%Inh,HUNK; [5],0%
same,%Inh,ICK; [5],0%
same,%Inh,IGF1R; [5],3%
same,%Inh,IKK-alpha; [5],42%
same,%Inh,IKK-beta; [5],55%
same,%Inh,IKK-epsilon; [5],0%
same,%Inh,INSRR; [5],19%
same,%Inh,INSR; [5],0%
same,%Inh,IRAK1; [5],0%
same,%Inh,IRAK3; [5],0%
same,%Inh,IRAK4; [5],52%
same,%Inh,ITK; [5],12%
same,%Inh,[1]; [5],8%
same,%Inh,[2]; [5],34%
same,%Inh,[3]; [5],47%
same,%Inh,[4]; [5],0%
same,%Inh,JNK1; [5],9%
same,%Inh,JNK2; [5],16%
same,%Inh,JNK3; [5],15%
same,%Inh,KIT-autoinhibited; [5],14%
CS(=O)(=O)c1ccc(-c2c(-c3ncn[nH]3)sc(N3CCOCC3)c2C#N)cc1,%Inh,HUNK; [5],0%
same,%Inh,ICK; [5],0%
same,%Inh,IGF1R; [5],7%
same,%Inh,IKK-alpha; [5],36%
same,%Inh,IKK-beta; [5],29%
same,%Inh,IKK-epsilon; [5],24%
same,%Inh,INSRR; [5],15%
same,%Inh,INSR; [5],0%
same,%Inh,IRAK1; [5],0%
same,%Inh,IRAK3; [5],100%
same,%Inh,IRAK4; [5],0%
same,%Inh,ITK; [5],6%
same,%Inh,[1]; [5],0%
same,%Inh,[2]; [5],56%
same,%Inh,[3]; [5],0%
same,%Inh,[4]; [5],2%
same,%Inh,JNK1; [5],25%
same,%Inh,JNK2; [5],0%
same,%Inh,JNK3; [5],0%
same,%Inh,KIT-autoinhibited; [5],49%
O=C(O)COc1ncnc2cc(-c3ccc4[nH]ncc4c3)sc12,%Inh,HUNK; [5],18%
same,%Inh,ICK; [5],31%
same,%Inh,IGF1R; [5],0%
same,%Inh,IKK-alpha; [5],28%
same,%Inh,IKK-beta; [5],19%
same,%Inh,IKK-epsilon; [5],4%
same,%Inh,INSRR; [5],19%
same,%Inh,INSR; [5],0%
same,%Inh,IRAK1; [5],29%
same,%Inh,IRAK3; [5],38%
same,%Inh,IRAK4; [5],0%
same,%Inh,ITK; [5],0%
same,%Inh,[1]; [5],0%
same,%Inh,[2]; [5],44%
same,%Inh,[3]; [5],16%
same,%Inh,[4]; [5],46%
same,%Inh,JNK1; [5],30%
same,%Inh,JNK2; [5],21%
same,%Inh,JNK3; [5],15%
same,%Inh,KIT-autoinhibited; [5],30%
Cc1ccc(NC(=O)Nc2cccc(C(F)(F)F)c2)cc1 [GSK955403],%Inh,HUNK; 1 µM,0%
same,%Inh,ICK; 1 µM,0%
same,%Inh,IGF1R; 1 µM,0%
same,%Inh,IKK-alpha; 1 µM,0%
same,%Inh,IKK-beta; 1 µM,0%
same,%Inh,IKK-epsilon; 1 µM,0%
same,%Inh,INSRR; 1 µM,0%
same,%Inh,INSR; 1 µM,0%
same,%Inh,IRAK1; 1 µM,0%
same,%Inh,IRAK3; 1 µM,100%
same,%Inh,IRAK4; 1 µM,0%
same,%Inh,ITK; 1 µM,12%
same,%Inh,[1]; 1 µM,0%
same,%Inh,[2]; 1 µM,12%
same,%Inh,[3]; 1 µM,0%
same,%Inh,[4]; 1 µM,0%
same,%Inh,JNK1; 1 µM,58%
same,%Inh,JNK2; 1 µM,26%
same,%Inh,JNK3; 1 µM,46%
same,%Inh,KIT-autoinhibited; 1 µM,3%
O=C1NC(=O)C(N2CCc3ccccc32)=C1c1ccccc1Cl [SB-373598],%Inh,HUNK; [5],13%
same,%Inh,ICK; [5],17%
same,%Inh,IGF1R; [5],29%
same,%Inh,IKK-alpha; [5],98.1%
same,%Inh,IKK-beta; [5],20%
same,%Inh,IKK-epsilon; [5],30%
same,%Inh,INSRR; [5],2%
same,%Inh,INSR; [5],23%
same,%Inh,IRAK1; [5],0%
same,%Inh,IRAK3; [5],9%
same,%Inh,IRAK4; [5],7%
same,%Inh,ITK; [5],10%
same,%Inh,[1]; [5],3%
same,%Inh,[2]; [5],0%
same,%Inh,[3]; [5],0%
same,%Inh,[4]; [5],40%
same,%Inh,JNK1; [5],7%
same,%Inh,JNK2; [5],6%
same,%Inh,JNK3; [5],5%
same,%Inh,KIT-autoinhibited; [5],0%
O=C(Nc1ccc2c(c1)OCO2)NC1CCN(c2ccnc(Nc3ccc(F)cc3)n2)C1 (stereo not shown) [GSK1379724],%Inh,HUNK; [5],12%
same,%Inh,ICK; [5],19%
same,%Inh,IGF1R; [5],0%
same,%Inh,IKK-alpha; [5],25%
same,%Inh,IKK-beta; [5],16%
same,%Inh,IKK-epsilon; [5],0%
same,%Inh,INSRR; [5],0%
same,%Inh,INSR; [5],0%
same,%Inh,IRAK1; [5],36%
same,%Inh,IRAK3; [5],0%
same,%Inh,IRAK4; [5],21%
same,%Inh,ITK; [5],8%
same,%Inh,[1]; [5],18%
same,%Inh,[2]; [5],0%
same,%Inh,[3]; [5],13%
same,%Inh,[4]; [5],0%
same,%Inh,JNK1; [5],33%
same,%Inh,JNK2; [5],23%
same,%Inh,JNK3; [5],24%
same,%Inh,KIT-autoinhibited; [5],0%
O=S(=O)(c1ccc(-c2ccnc3[nH]ccc23)cc1)N1CCCC1 [GSK846226],%Inh,HUNK; [5],0%
same,%Inh,ICK; [5],0%
same,%Inh,IGF1R; [5],0%
same,%Inh,IKK-alpha; [5],29%
same,%Inh,IKK-beta; [5],94.3%
same,%Inh,IKK-epsilon; [5],31%
same,%Inh,INSRR; [5],0%
same,%Inh,INSR; [5],0%
same,%Inh,IRAK1; [5],8%
same,%Inh,IRAK3; [5],22%
same,%Inh,IRAK4; [5],2%
same,%Inh,ITK; [5],10%
same,%Inh,[1]; [5],16%
same,%Inh,[2]; [5],3%
same,%Inh,[3]; [5],86%
same,%Inh,[4]; [5],0%
same,%Inh,JNK1; [5],26%
same,%Inh,JNK2; [5],24%
same,%Inh,JNK3; [5],17%
same,%Inh,KIT-autoinhibited; [5],0%
COC(=O)c1c(-c2ccccc2)c2cc(C(=O)O)ccc2c(=O)n1Cc1ccccc1,%Inh,HUNK; [5],43%
same,%Inh,ICK; [5],0%
same,%Inh,IGF1R; [5],4%
same,%Inh,IKK-alpha; [5],0%
same,%Inh,IKK-beta; [5],0%
same,%Inh,IKK-epsilon; [5],0%
same,%Inh,INSRR; [5],7%
same,%Inh,INSR; [5],0%
same,%Inh,IRAK1; [5],18%
same,%Inh,IRAK3; [5],0%
same,%Inh,IRAK4; [5],22%
same,%Inh,ITK; [5],5%
same,%Inh,[1]; [5],2%
same,%Inh,[2]; [5],0%
same,%Inh,[3]; [5],0%
same,%Inh,[4]; [5],0%
same,%Inh,JNK1; [5],0%
same,%Inh,JNK2; [5],0%
same,%Inh,JNK3; [5],0%
same,%Inh,KIT-autoinhibited; [5],0%
COc1cc2ncnc(Nc3ccc4nc(-c5ccccc5)[nH]c4c3)c2cc1OC.Cl [GW282450],%Inh,HUNK; [5],0%
same,%Inh,ICK; [5],4%
same,%Inh,IGF1R; [5],6%
same,%Inh,IKK-alpha; [5],0%
same,%Inh,IKK-beta; [5],0%
same,%Inh,IKK-epsilon; [5],0%
same,%Inh,INSRR; [5],0%
same,%Inh,INSR; [5],94.3%
same,%Inh,IRAK1; [5],25%
same,%Inh,IRAK3; [5],0%
same,%Inh,IRAK4; [5],13%
same,%Inh,ITK; [5],14%
same,%Inh,[1]; [5],6%
same,%Inh,[2]; [5],0%
same,%Inh,[3]; [5],0%
same,%Inh,[4]; [5],0%
same,%Inh,JNK1; [5],18%
same,%Inh,JNK2; [5],26%
same,%Inh,JNK3; [5],19%
same,%Inh,KIT-autoinhibited; [5],0%
Cc1cccc(-c2cc(Nc3ccncc3)c3ccccc3n2)n1 [GSK223675],%Inh,HUNK; [5],0%
same,%Inh,ICK; [5],11%
same,%Inh,IGF1R; [5],0%
same,%Inh,IKK-alpha; [5],0%
same,%Inh,IKK-beta; [5],0%
same,%Inh,IKK-epsilon; [5],36%
same,%Inh,INSRR; [5],0%
same,%Inh,INSR; [5],14%
same,%Inh,IRAK1; [5],15%
same,%Inh,IRAK3; [5],0%
same,%Inh,IRAK4; [5],13%
same,%Inh,ITK; [5],0%
same,%Inh,[1]; [5],11%
same,%Inh,[2]; [5],5%
same,%Inh,[3]; [5],100%
same,%Inh,[4]; [5],0%
same,%Inh,JNK1; [5],11%
same,%Inh,JNK2; [5],27%
same,%Inh,JNK3; [5],15%
same,%Inh,KIT-autoinhibited; [5],0%
Cc1csc(-c2nc(Nc3ccncc3)c3ccccc3n2)n1 [GW869640],%Inh,HUNK; [5],0%
same,%Inh,ICK; [5],33%
same,%Inh,IGF1R; [5],14%
same,%Inh,IKK-alpha; [5],48%
same,%Inh,IKK-beta; [5],41%
same,%Inh,IKK-epsilon; [5],0%
same,%Inh,INSRR; [5],11%
same,%Inh,INSR; [5],2%
same,%Inh,IRAK1; [5],12%
same,%Inh,IRAK3; [5],0%
same,%Inh,IRAK4; [5],0%
same,%Inh,ITK; [5],11%
same,%Inh,[1]; [5],0%
same,%Inh,[2]; [5],74%
same,%Inh,[3]; [5],53%
same,%Inh,[4]; [5],9%
same,%Inh,JNK1; [5],54%
same,%Inh,JNK2; [5],16%
same,%Inh,JNK3; [5],15%
same,%Inh,KIT-autoinhibited; [5],24%
